In PubChem BioAssay one finds composite z-score and z-score data, which are given here for 5 molecules.

The subject of experiment [1] is Wnt5a (protein binding on small-molecule microarray). The experiment is described as follows: Wnt5a binders on small-molecule microarray, primary screen, biophysical, 635/667 nm fluorescence (AID 1142).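 Also: fluorescence read at 667 nm with signal to noise per printed feature.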 The note with it: 635 nm fluorescence, higher = more signal.
Experiment [2] in a line: cell viability in Huh7 cells, primary screen, cytotoxicity control for HCV replication inhibitor project, CellTiter-Glo luminescence, basal, 48 h (AID 1143).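 Also: Huh7 hepatoma cells carrying a hepatitis C replication reporter with no stimulus; test concentration not given here.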 Particulars: Huh7 HCV replicon, higher = more signal, called active from +8 up or from −8 down. A general note: In ATP-based viability assays light output follows the ATP content of the culture.
A short description of experiment [3]: P. aeruginosa biofilm formation inhibitors, primary screen, PAO1 strain, BacTiter-Glo luminescence, LB-PBS (AID 1144). Particulars: 12 h, higher = more signal.
Experiment [4] in a line: CREB reporter modulators without forskolin, primary screen, cell-based, PC12, CRE-LacZ reporter, unstimulated (AID 1145). Particulars: no forskolin, luminescence, 4.5 h, higher = more signal, called active from +8 up or from −8 down.
Experiment [5] in a line: CREB reporter modulators under forskolin, primary screen, cell-based, PC12, CRE-LacZ reporter, forskolin-stimulated (AID 1146).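 Also: PC12 cells with 6xCRE LacZ reporter stimulated by forskolin 10 µM; beta-galactosidase reporter signal reflecting CREB driven transcription.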 Particulars: luminescence, 4.5 h, higher = more signal, called active from +8 up or from −8 down.
For experiment [6], the target named is Streptavidin (Streptomyces avidinii) (UniProt P22629). Put plainly: streptavidin binders on small-molecule microarray, primary screen, artefact control for SMM compound annotation, biophysical, 635/667 nm fluorescence (AID 1147).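 Also: signal reflects streptavidin binding to arrayed compounds as a control protein.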 The note with it: streptavidin binding, higher = more signal.
Sequence of Streptavidin (Streptomyces avidinii) (P22629 whole entry, looked up): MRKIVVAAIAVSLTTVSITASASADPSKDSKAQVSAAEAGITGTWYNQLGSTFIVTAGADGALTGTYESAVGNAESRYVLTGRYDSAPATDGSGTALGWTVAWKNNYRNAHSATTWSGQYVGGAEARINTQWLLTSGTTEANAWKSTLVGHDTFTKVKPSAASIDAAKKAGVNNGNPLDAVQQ
Experiment [7] in a line: small-molecule binders of probe aInhba, primary screen, biochemical, small-molecule microarray, 635/667 nm fluorescence (AID 1148).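 Also: score merges 667nm spot fluorescence with signal-to-noise for antibody binding to printed compounds.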 The note with it: higher = more signal.
The target in experiment [8] is Torsin-1A (Homo sapiens) (UniProt O14656). The experiment is described as follows: torsin A binders from cell lysate, primary screen, small-molecule microarray, wild-type, 635/667 nm (AID 1149). The note with it: COS7 hTOR1A-WT lysate, 635 nm fluorescence, higher = more signal.
Sequence of Torsin-1A (Homo sapiens) (O14656 whole entry, looked up): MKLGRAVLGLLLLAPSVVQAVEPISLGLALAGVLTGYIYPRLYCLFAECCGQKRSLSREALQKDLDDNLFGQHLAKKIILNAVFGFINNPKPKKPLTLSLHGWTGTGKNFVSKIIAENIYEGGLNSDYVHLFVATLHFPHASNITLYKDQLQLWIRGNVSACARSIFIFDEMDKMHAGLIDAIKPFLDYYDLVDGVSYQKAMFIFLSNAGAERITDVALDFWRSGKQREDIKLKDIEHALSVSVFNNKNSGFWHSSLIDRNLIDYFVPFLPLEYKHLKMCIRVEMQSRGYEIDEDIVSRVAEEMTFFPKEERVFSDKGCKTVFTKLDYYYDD
The target is the same in experiment [9]. Put plainly: small-molecule binders of mutant TOR1A in lysate, primary screen, cell lysate, small-molecule microarray, COS7 lysate, 635/667 nm fluorescence (AID 1150).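 Also: score pools 667 nm emission and signal to noise measuring lysate protein binding.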 The note with it: COS7 hTOR1A mutant lysate, 635 nm fluorescence, higher = more signal.
Experiment [10] has as its system Sonic hedgehog protein (Shh). Put plainly: small-molecule binders of Shh protein, primary screen, biochemical, small-molecule microarray, 635/667 nm fluorescence (AID 1151).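 Also: Shh protein binding to compounds spotted on small-molecule microarray slides; score combines spot fluorescence intensity with signal-to-noise across triplicate slides.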 The note with it: small-molecule microarray binding, 635 nm fluorescence; higher = more signal.
Experiment [11] in a line: E. coli DRC41 culture turbidity changes, primary screen, E. coli filamentation inducer project, strain DRC41, OD650, 48 h (AID 1152).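 Also: E. coli MC1000 strain DRC41 lacking acrAB efflux pump and sulA.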 Particulars: E. coli DRC41 (acrAB sulA), higher = more signal, called active from +8 up or from −8 down.
Experiment [12] can be described thus: small-molecule binders of probe aLefty1, primary screen, biochemical, small-molecule microarray, 635/667 nm fluorescence (AID 1153).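 Also: score merges spot fluorescence with signal-to-noise ratio from the scanned slide images.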 The note with it: higher = more signal.
A short description of experiment [13]: PSAC antagonists in infected red cells, primary screen, cell-based, P. falciparum Indochina, OD700, 1 h (AID 1154). The note with it: P. falciparum Indochina infected RBC osmotic lysis, higher = more signal, called active from +8 up or from −8 down.
The nature of experiment [14]: PSAC antagonists in infected red cells, primary screen, cell-based, P. falciparum Indochina, OD700, 2 h (AID 1155).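 Also: lysis reports solute entry through the parasite surface anion channel PSAC; channel blockers reduce lysis of infected cells.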 Particulars: P. falciparum Indochina infected erythrocytes, osmotic lysis OD700; higher = more signal, called active from +8 up or from −8 down.
Experiment [15] is described as follows: osmotic lysis modulators in infected erythrocytes, primary screen, PSAC antagonist project, cell-based, P. falciparum Indochina, OD700, 3 h (AID 1156). Particulars: higher = more signal, called active from +8 up or from −8 down.
The nature of experiment [16]: PSAC antagonists in infected red cells, primary screen, cell-based, P. falciparum Indochina, OD700, 18 h (AID 1157). The note with it: P. falciparum Indochina infected erythrocytes, osmotic lysis OD700, 18 h; higher = more signal, called active from +8 up or from −8 down.
Experiment [17] can be described thus: modulators of S6 phosphorylation in cells, primary screen, cell-based, A549, cytoblot, luminescence, serum-stimulated (AID 1158).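 Also: serum-stimulated A549 lung adenocarcinoma cells; signal is phosphorylated S6 detected by cytoblot immunostaining with HRP secondary.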 The note with it: A549 phospho-S6 cytoblot, 5 h, higher = more signal.
Experiment [18] has as its target NADPH oxidase 2 (Homo sapiens) (UniProt P04839). Put plainly: NOX2-dependent H2O2 signal modulators, primary screen, NOX inhibitor project, cell-based, HEK293-NOX2, PMA-stimulated, Amplex Red fluorescence (AID 1159). Also: test concentration not given here. Particulars: 45 min, higher = more signal, called active from +8 up or from −8 down.
In experiment [19] the target is NADPH oxidase 4 (Homo sapiens) (UniProt Q9NPH5). The experiment is described as follows: NOX4-dependent H2O2 signal modulators, primary screen, NOX inhibitor project, cell-based, HEK293-NOX4, tetracycline-induced, Amplex Red fluorescence (AID 1160). The note with it: 45 min, higher = more signal, called active from +8 up or from −8 down.
Sequence of NADPH oxidase 4 (Homo sapiens) (Q9NPH5 whole entry, looked up): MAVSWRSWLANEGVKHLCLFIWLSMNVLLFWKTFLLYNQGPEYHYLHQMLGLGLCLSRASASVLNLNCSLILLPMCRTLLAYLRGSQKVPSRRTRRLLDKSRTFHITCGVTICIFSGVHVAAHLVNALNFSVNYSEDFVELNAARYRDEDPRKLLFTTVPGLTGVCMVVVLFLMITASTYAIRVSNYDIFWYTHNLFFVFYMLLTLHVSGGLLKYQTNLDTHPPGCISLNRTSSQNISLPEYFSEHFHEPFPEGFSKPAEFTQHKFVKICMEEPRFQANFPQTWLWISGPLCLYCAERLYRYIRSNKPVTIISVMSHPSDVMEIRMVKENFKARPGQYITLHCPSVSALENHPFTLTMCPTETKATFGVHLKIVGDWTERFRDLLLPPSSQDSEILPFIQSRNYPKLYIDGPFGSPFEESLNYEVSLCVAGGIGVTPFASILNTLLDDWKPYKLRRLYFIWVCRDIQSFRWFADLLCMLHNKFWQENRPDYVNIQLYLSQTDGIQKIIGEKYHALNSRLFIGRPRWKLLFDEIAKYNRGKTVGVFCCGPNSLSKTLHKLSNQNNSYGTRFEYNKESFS
The target in experiment [20] is NADPH oxidase 5 (Homo sapiens) (UniProt Q96PH1). The experiment is described as follows: NOX5-dependent H2O2 signal modulators, primary screen, NOX inhibitor project, cell-based, HEK293-NOX5, Amplex Red fluorescence (AID 1161). The note with it: HEK293-NOX5, ionomycin, 45 min, higher = more signal.
Sequence of NADPH oxidase 5 (Homo sapiens) (Q96PH1 whole entry, looked up): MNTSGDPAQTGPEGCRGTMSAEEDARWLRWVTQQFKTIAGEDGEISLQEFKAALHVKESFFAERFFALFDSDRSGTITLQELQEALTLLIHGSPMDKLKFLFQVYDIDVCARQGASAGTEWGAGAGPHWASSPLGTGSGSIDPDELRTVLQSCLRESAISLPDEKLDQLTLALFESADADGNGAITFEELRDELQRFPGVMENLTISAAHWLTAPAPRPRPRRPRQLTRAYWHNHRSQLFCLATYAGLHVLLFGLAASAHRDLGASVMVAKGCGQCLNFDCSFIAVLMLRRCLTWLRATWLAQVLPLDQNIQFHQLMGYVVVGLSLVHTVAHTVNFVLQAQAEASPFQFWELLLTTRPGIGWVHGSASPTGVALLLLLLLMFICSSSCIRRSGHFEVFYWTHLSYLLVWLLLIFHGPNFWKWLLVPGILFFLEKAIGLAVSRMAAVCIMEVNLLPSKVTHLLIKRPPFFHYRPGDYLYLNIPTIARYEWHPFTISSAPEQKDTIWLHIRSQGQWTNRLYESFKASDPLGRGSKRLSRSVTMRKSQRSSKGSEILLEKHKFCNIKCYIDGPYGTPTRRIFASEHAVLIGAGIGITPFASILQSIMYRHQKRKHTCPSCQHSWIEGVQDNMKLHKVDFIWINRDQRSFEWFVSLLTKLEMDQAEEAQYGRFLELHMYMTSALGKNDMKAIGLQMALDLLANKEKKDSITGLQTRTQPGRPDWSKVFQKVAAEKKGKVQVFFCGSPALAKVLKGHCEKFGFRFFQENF

Calls of active or inactive are those of the source. Unless noted, no rule for the calls is given here.

Sequence of NADPH oxidase 2 (Homo sapiens) (P04839 whole entry, looked up): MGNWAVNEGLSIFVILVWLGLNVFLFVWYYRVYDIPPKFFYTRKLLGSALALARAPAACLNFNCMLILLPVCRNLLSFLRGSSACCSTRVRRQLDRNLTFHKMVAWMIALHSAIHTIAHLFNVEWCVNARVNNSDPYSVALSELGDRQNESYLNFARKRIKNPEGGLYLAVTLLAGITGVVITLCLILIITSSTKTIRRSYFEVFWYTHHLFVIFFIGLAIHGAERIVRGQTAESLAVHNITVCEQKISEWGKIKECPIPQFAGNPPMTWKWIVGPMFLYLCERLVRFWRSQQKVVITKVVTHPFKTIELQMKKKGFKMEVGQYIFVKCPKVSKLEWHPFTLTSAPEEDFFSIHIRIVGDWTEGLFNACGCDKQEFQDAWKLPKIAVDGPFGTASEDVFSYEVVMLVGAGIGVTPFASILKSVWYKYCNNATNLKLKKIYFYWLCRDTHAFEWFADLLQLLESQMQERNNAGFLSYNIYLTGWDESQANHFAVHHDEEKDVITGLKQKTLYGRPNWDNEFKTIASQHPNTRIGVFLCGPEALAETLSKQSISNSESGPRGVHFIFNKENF

With `COc1ccc(COC(=O)NN=C2C[C@@H](O)[C@@H](O)[C@@H]3[C@@H]4C(=O)N(c5ccc(F)cc5F)C(=O)[C@@H]4CC[C@@H]23)cc1`, the composite z-score is -0.207 in experiment [1]; 0.509 in [6]; -0.0762 in experiment [7]; -0.372 with Torsin-1A (Homo sapiens) [8]; 0.389 in the experiment with Torsin-1A (Homo sapiens) [9]; -1.13 in experiment [10]. The molecule also returned a composite z-score in experiment [12] of 0.235. In addition, the z-score in experiment [2] is 0.0335 (inactive); in [3] it was 1.02 (inactive); in [4] it was 1.61 (inactive); in experiment [5] it was -0.0874 (inactive); in experiment [11] it was 0.0009 (inactive); in experiment [13] it was 5.54 (inactive). Also, the z-score in experiment [14] was 0.54 (inactive); in experiment [15] it was 1.15 (inactive); in [16] it was 0.302 (inactive); in experiment [17], 0.281; in experiment [18], 1.5 (inactive); in experiment [19], -1.98 (inactive). In experiment [20], the z-score was -1.12.

With `CCCNC(=O)OC[C@H]1O[C@H](CCON=CC[C@@H]2C=C[C@H](OC(C)=O)[C@@H](COC(C)=O)O2)C=C[C@@H]1Oc1ccc(OC)cc1`, the composite z-score is 0.371 in [1]; 0.0822 in [6]; -0.128 in experiment [7]; -0.475 in the experiment with Torsin-1A (Homo sapiens) [8]; 0.0275 with Torsin-1A (Homo sapiens) [9]; 0.535 in [10]. The molecule also gave a composite z-score in experiment [12] of -0.145. Further, the z-score in experiment [2] was 0.0377 (inactive); in experiment [3], 0.348 (inactive); in experiment [4], 0.345 (inactive); in [5], 0.391 (inactive); in experiment [11] it was -0.413 (inactive); in [13] it was 1.6 (inactive). The z-score in experiment [14] was 0.405 (inactive); in experiment [15] it was 0.126 (inactive); in experiment [16], 0.392 (inactive); in [17], -0.397; in experiment [18], -1.02 (inactive); in [19] it was 0.143 (inactive). For the same molecule, the z-score in [20] was -1.07.

With `CO[C@H]1O[C@H](CO)[C@@H](OC(=O)Nc2ccc(C#N)cc2)[C@H](OC(=O)c2cc3ccccc3[nH]2)[C@H]1OC(=O)c1cc2ccccc2[nH]1`, the composite z-score in experiment [1] was 0.436; in experiment [6] it was 0.779; in [7] it was -0.0011; in the experiment with Torsin-1A (Homo sapiens) [8], 0.91; with Torsin-1A (Homo sapiens) [9], 1.36; in experiment [10], 0.746. The molecule further came in with a composite z-score in [12] of 0.254. The z-score is -3.88 (inactive) in experiment [2]; -2.05 (inactive) in experiment [3]; 0.484 (inactive) in [4]; -1.03 (inactive) in [5]; 2.89 (inactive) in experiment [11]; 3.44 (inactive) in experiment [13]. Also, the z-score in experiment [14] is 0.178 (inactive); in experiment [15] it was 1.71 (inactive); in experiment [16], -0.418 (inactive); in experiment [17] it was 2.06; in experiment [18] it was -3.9 (inactive); in [19], -0.214 (inactive). This molecule registered a z-score in [20] of -4.49.

Regarding `CCN1C(=O)[C@H]2[C@H]3[C@H](O)[C@H](O)CC(=NOC[C@@H](C)[C@H](OCc4ccccc4)C(C)C)[C@@H]3CC[C@H]2C1=O`, the composite z-score is 0.0339 in [1]; 0.251 in [6]; -0.0458 in experiment [7]; 0.221 in the experiment with Torsin-1A (Homo sapiens) [8]; 1.05 with Torsin-1A (Homo sapiens) [9]; 0.119 in experiment [10]. This molecule showed a composite z-score in experiment [12] of -0.144. Further, the z-score in experiment [2] was -0.994 (inactive); in [3], 0.683 (inactive); in experiment [4] it was 0.513 (inactive); in experiment [5], 0.435 (inactive); in experiment [11] it was 0.618 (inactive); in experiment [13] it was 0.551 (inactive). For the same molecule, the z-score in [14] is 0.106 (inactive); in [15], 0.061 (inactive); in experiment [16], 0.0723 (inactive); in experiment [17] it was -0.357; in [18], -0.136 (inactive); in experiment [19], 0.338 (inactive). The molecule further came in with a z-score in experiment [20] of -0.287.

On to `C=CC[C@]1(C(=O)NCc2ccccc2)N=C(c2ccc(OCCCO)cc2)O[C@H]1c1ccccc1`, for which the composite z-score in [1] was -0.2; in [6], -0.134; in experiment [7], -0.003; with Torsin-1A (Homo sapiens) [8] it was 1.04; with Torsin-1A (Homo sapiens) [9], 1.39; in experiment [10], -0.872. This molecule displayed a composite z-score in [12] of 0.398. In addition, the z-score in [2] is -4.19 (inactive); in [3] it was -0.71 (inactive); in [4] it was 0.848 (inactive); in [5], 1.34 (inactive); in experiment [11] it was -0.0491 (inactive); in experiment [13] it was 14.6 (active). Also, the z-score is 1.83 (inactive) in experiment [14]; 0.668 (inactive) in experiment [15]; 1.26 (inactive) in experiment [16]; -0.0429 in [17]; -2.86 (inactive) in [18]; -0.495 (inactive) in experiment [19]. In addition, in experiment [20], the z-score is -1.96.
